Each structure is given as a SMILES string. Hit rate of the full screen: of about 69,000 compounds, about 8,600 (12%) showed an effect of 50% or more. For the sample, strong results were picked, then their nearest neighbours and some compounds at random.

The subject of this experiment is Plasmodium berghei. Briefly: Screen against P. berghei liver stage (PbLuc), transformed with Luciferase, at 10uM. Particulars: tested at 10 uM. Format: functional, HepG2.
Consider `CC(C)c1ncc2c(n1)CN(Cc1nc(-c3cccs3)no1)CC2`, for which the INHIBITION was 65.1%.
Turning to `Cc1nn(C)c2cn(C(C)C(=O)NCc3ccc(F)cc3)nc12` (stereo not given), the INHIBITION is reported as 19.3%.
Next, `CSCC(C)NCc1ccc2[nH]c(C)c(C)c2c1` (stereo not given): 76.9%.
Turning to `Cn1ccnc1C1CCN(S(=O)(=O)c2ccc3oc(=O)[nH]c3c2)CC1`, the INHIBITION is reported as 59.7%.
Next, `Cc1ccsc1C(=O)N1CCC(O)(CN2CCc3ccccc3C2)C1` (stereo not given): 33.7%; `CCNc1ccnc(NC2CCN(S(C)(=O)=O)CC2)n1`: 72.3%; `CCc1nc(CC(=O)NCC(Cc2ccc(F)cc2)C(N)=O)cs1` (stereo not given): 48.2%.
Next, `CC(=O)N1CCO[C@@H]2CN(C(=O)c3ccccc3)CC[C@@H]2C1`: 12.1%.
Then `COCCC(=O)N1CCC2(CC1)CN(S(C)(=O)=O)Cc1ccccc1O2`, with -0.66%; and `CN(C)CCn1c(=O)oc2ccc(NC(=O)CC(C)(C)C)cc21`, with -3.95%.
`CCCN(C)CCC(=O)N1CCCC1Cn1cccn1` (stereo not given): the INHIBITION was -15.5%.
Then `O=C(c1ccc2[nH]cnc2c1)N1CCCC1Cn1cccn1` (stereo not given), with -0.514%; and `CCN1Cc2ccccc2CC2(CCN(C)CC2)C1=O`, with 26.5%; and `Cc1cccc(CN2CC3(CCN(C(N)=O)CC3)OCC2=O)n1`, with 7.53%.
Consider `CNC(=O)NC1CC2(CCNCC2)c2ccc(C)cc21` (stereo not given), for which the INHIBITION was determined as 63%.
As to `CCn1ccnc1CNc1nccc(-c2cn(C)nc2C)n1`, the INHIBITION is given as -67.9%.
Then `CN(Cc1ccccc1)C(=O)CN1CCOC(Cn2cncn2)C1` (stereo not given), with -9.37%; and `CC(C)NC(=O)c1nnn(-c2cccc(C(F)(F)F)c2)c1C1CC1`, with 58.5%.
Consider `CN(C)C1(CNc2ncc(Br)cn2)CCOCC1`, for which the INHIBITION is recorded as 27.8%.
Next, `Cc1noc2ncc(C(=O)NCC3CCS(=O)(=O)C3)cc12` (stereo not given): -49.1%; `CN(Cc1cnn(C)c1)C(=O)Cn1c(CS(C)(=O)=O)nc2ccccc21`: -7.11%; `CCOc1nn(CC)cc1-c1nnc(SCC)n1C`: 15%.
Then `O=C(NCC(F)F)c1cnc(C2CCCN2)cn1` (stereo not given), with 61.05%; and `Cc1ncsc1CN1CC[C@](C)(O)[C@@H](Oc2cccc(F)c2)C1`, with 33.7%; and `Cn1cc(CN2CCC(c3cc(COc4cccc(Cl)c4)[nH]n3)C2)cn1` (stereo not given), with 21.955%.
Turning to `CCC[C@H]1CN(S(C)(=O)=O)C[C@@H]1NC(=O)CCOCC`, the INHIBITION worked out at 27.6%.
Next, `CNC(=O)[C@@]12CCC3(CCN(C(=O)COC)CC3)[C@@H]1CN(S(C)(=O)=O)C2`: -16.2%.
Then `CS(=O)(=O)NC1CCN(c2cccc(F)c2C#N)CC1`, with -12.1%; and `CS(=O)(=O)N1C[C@@H]2COC[C@]2(CN2CCOCC2)C1`, with 65.9%; and `CN(C)C(=O)COC[C@]12COC[C@H]1CN(CC1CCC1)C2`, with -11.1%.
Turning to `CC(NC(=O)NCc1cc(Br)cs1)c1ccccn1` (stereo not given), the INHIBITION was 82.6%.
Next, `Cc1ccc2c(n1)N(CCn1cccn1)CCN(C(=O)CC1CC1)C2`: -1.64%.
Take `COc1cccc(CNc2nc(C)cc(C)n2)c1OC`: the INHIBITION was -11.7%.
Then `CCC(=O)Nc1ccc2c(ccn2CC(=O)N(CC)CC)c1`, with 8.4%.
Then `Clc1ccc(COCC2CCN(Cc3ccccn3)CC2)cc1`, with 62.3%; and `COCC1CC2(CCN(C(=O)c3cc(C)oc3C)CC2)CN1C(C)C` (stereo not given), with 6.8%; and `CCOCC1CN(C(=O)c2ccoc2C)Cc2cnn(C)c21` (stereo not given), with 23.3%.
Turning to `Cc1cc(C)n(CC2CN(Cc3nc(C4CC4)no3)CCO2)n1` (stereo not given), the INHIBITION amounted to -27.8%.
Next, `Cc1noc(C)c1CN1C[C@@H](OCC(=O)N(C)C)[C@H]2OCCC[C@H]21`: 74.8%.
Next, `COc1cccc2c1OCC(C(=O)N1Cc3ccccc3C1)C2` (stereo not given): 44.8%; `c1cncc(-c2noc(CN3CCCC3Cn3cccn3)n2)c1` (stereo not given): -9.37%.
Next, `CNC(=O)Cc1ccc(NC(=O)NCC(C)c2ncc(C)s2)cc1` (stereo not given): 14.8%; `O=C(CNC(=O)Nc1c(F)cc(F)cc1-c1ccccc1)NC1CC1`: 3.93%; `CC(C)CCC1=NC2(CCN(C(=O)CN3CCCC3=O)CC2)C(=O)N1`: 82.4%.
For the molecule `Cc1nn(C)c(Cl)c1S(=O)(=O)N(C)c1ccc(Cl)cn1`, the INHIBITION was 14.4%.
Then `Cc1cc(CN(C)CC2CCCCC2)no1`, with 23.1%; and `COCC(=O)Nc1ccc(Sc2nncn2C)c(Cl)c1`, with 31.7%.
Then `Cc1cnn(CC2CN(Cc3nc(-c4cccnc4)no3)CCO2)c1` (stereo not given), with -4.94%; and `CS(=O)(=O)NC1CCc2c(ccc(=O)n2CC2CC2)C1` (stereo not given), with 31.3%; and `Cc1nncn1CCN1C(=O)CC2(CCCC2)CC1=O`, with -23.3%.
As to `COCc1nccc(C2CCCN(Cc3cccc(F)c3)C2)n1` (stereo not given), the INHIBITION is 20.9%.
Then `CSc1ccc(C(=O)C2CCCN(C(=O)CCn3cncn3)C2)cc1` (stereo not given), with 22.2%; and `CN(C)c1ncc(-c2cncnc2)c(C2CNCCO2)n1` (stereo not given), with 20.6%; and `c1cnc(N2CCO[C@@H]3CN(Cc4ccoc4)C[C@@H]3C2)nc1`, with 33.5%.
Then `NC(=O)N1CCC(NCc2cc(C(F)(F)F)ccc2Cl)CC1`, with 17.8%.
Then `O=C(COCCOc1ccccc1)Nc1ccnn1CC1CCOC1` (stereo not given), with 69.9%; and `Cc1nc(C2NC3(CCCC3)C(=O)N2CC2CC2)cs1` (stereo not given), with 47.7%.
On to `CC(=O)N(C)Cc1ccccc1NC(=O)c1ccccc1C`, for which the INHIBITION is -19.55%.
Then `C1CCC(CN2Cc3nnn(CC4CC4)c3C(COCC3CC3)C2)C1` (stereo not given), with 63.3%.
As for `C[C@H](NC(=O)N1CCC(Cc2ccccc2)CC1)C(=O)O`, the INHIBITION is recorded as 27.5%.
Next, `Cc1cc(Oc2ccccc2C)nc(C2CCCN2)n1` (stereo not given): 4.41%; `CCn1ncc(NC(=O)CCn2ncc3c(Cl)cccc32)c1C`: 9.32%; `CC(=O)N1CCN(Cc2ccc3c(c2)OCCO3)CC(O)C1` (stereo not given): 15.8%.
Then `CN(C)c1ccc2c(c1)CN(C(=O)c1ccnnc1)C2c1cnco1` (stereo not given), with -0.554%.
Next, `Cc1ccc(C(=O)N2CCCC(N(C)C(=O)OC(C)(C)C)C2)o1` (stereo not given): 37.8%.

Values taken from ChEMBL document CHEMBL4513216, “Probing the Open Global Health Chemical Diversity Library for Multistage-Active Starting Points for Next-Generation Antimalarials” (ACS Infect Dis, 2020).
